Several values for one entry are separate records, joined by “and”; a condition that tells them apart may be missing. Identical values can stand only once. Records with an inconclusive call do not appear. Where a structure was tested more than once in an assay, its records may differ in their call. Activity calls are given as the source filed them. Unless noted, calls follow the shape of the dose curve; as a rule, active = well fitted curve in the direction sought with a large enough effect in the repeat runs; inconclusive = weak or mixed curves; inactive = no such curve, though single readings can be large; an effect the other way counts as inactive or inconclusive.

Experiment [1] is described as follows: A CellTox Green Cytotoxicity Assay to monitor cytotoxicity in HepG2 cells - 0 hour (AID 1224882). Also: nearly all actives have a fitted effect of over 35% in size. Also: potency is read from the fitted curve at half-maximal effect. In short, it runs like this: (§1)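 Real-time, homogeneous cytotoxicity readout: dead-cell DNA staining by CellTox Green in HepG2 monolayers, fluorescence measured at timed intervals up to 40 h of continuous compound exposure.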
The nature of experiment [2]: A CellTox Green Cytotoxicity Assay to monitor cytotoxicity in HepG2 cells - 32 hour (AID 1224883). Also: nearly all actives have a fitted effect of over 50% in size. Also: potency is read from the fitted curve at half-maximal effect. An outline of the steps:
as §1

Experiment [3] can be described thus: qHTS RealTime-Glo MT Cell Viability Assay in HepG2 cells - 16 hour (AID 1224885). Also: nearly all actives have a fitted effect of over 50% in size. In short, it runs like this: (§2)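 Cells + NanoLuc/prosubstrate dispensed (600 cells/well) → 5 h at 37 C/5% CO2 → compounds in DMSO transferred → 40 h incubation at 37 C, luminescence read at 0, 8, 16, 24, 32, 40 h.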
A general note: qHTS replaces the single test concentration by a dilution series.

Experiment [4] is described as follows: qHTS RealTime-Glo MT Cell Viability Assay in HEK293 cells - 24 hour (AID 1224886). Also: nearly all actives have a fitted effect of over 50% in size. Also: potency is read from the fitted curve at half-maximal effect. An outline of the steps:
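Tox21 10K qHTS, HEK293, 600 cells/well, RealTime-Glo reagent co-dispensed with cells; 5 h preincubation, compound by pintool, 37 C, luminescence at 0–40 h.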

Experiment [5] can be described thus: qHTS RealTime-Glo MT Cell Viability Assay in HEK293 cells - 8 hour (AID 1224887). Also: nearly all actives have a fitted effect of over 50% in size. Also: potency is read from the fitted curve at half-maximal effect. An outline of the steps: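 Nonlytic bioluminescent viability monitoring. HEK293 at 600 cells/well with reagent; 5 h settle; compound transfer by pintool; plates held at 37 C and read at set time points.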
Experiment [6] is described as follows: A CellTox Green Cytotoxicity Assay to monitor cytotoxicity in HEK293 cells - 16 hour (AID 1224888). Also: nearly all actives have a fitted effect of over 35% in size. Also: potency is read from the fitted curve at half-maximal effect. In short, it runs like this:
(§3)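 Cytotoxicity was tracked continuously in HEK293 cells by a DNA-binding dye excluded from viable cells. Compounds were transferred in DMSO 5 h after seeding; fluorescence was recorded at intervals up to 40 h.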

Experiment [7] can be described thus: qHTS RealTime-Glo MT Cell Viability Assay in HepG2 cells - 0 hour (AID 1224889). Also: nearly all actives have a fitted effect of over 50% in size. In short, it runs like this:
as §2

Experiment [8] is described as follows: A CellTox Green Cytotoxicity Assay to monitor cytotoxicity in HepG2 cells - 8 hour (AID 1224890). Also: nearly all actives have a fitted effect of over 45% in size. Also: potency is read from the fitted curve at half-maximal effect. An outline of the steps: as §1
The nature of experiment [9]: qHTS assay to identify small molecule antagonists of the estrogen receptor alpha (ER-alpha) signaling pathway using the BG1 cell line in the presence of 0.1 nM 17-beta-estradiol - cell viability counter screen (AID 1259241). Also: nearly all actives have a fitted effect of over 40% in size. Also: potency is read from the fitted curve at half-maximal effect. An outline of the steps: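 Following 5 days in phenol red-free medium with charcoal-stripped serum, VM7Luc4E2 cells received test compounds alongside 0.1 nM 17beta-estradiol (final) at 37C for 22 hr. Live cells were then quantified via protease-substrate fluorescence.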

Experiment [10] in a line: qHTS assay to identify small molecule antagonists of the androgen receptor (AR) signaling pathway using the MDA cell line in the presence of 0.5 nM R1881 - cell viability counter screen (AID 1259242). Also: nearly all actives have a fitted effect of over 45% in size. Also: potency is read from the fitted curve at half-maximal effect. In short, it runs like this: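 Cytotoxicity toward MDA-kb2 cells is measured by CellTiter-Fluor live-cell protease fluorescence after 16 hr compound exposure at 37C in the presence of 0.5 nM R1881 stimulator.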

The target in experiment [11] is Estrogen receptor (Homo sapiens) (UniProt P03372). The experiment is described as follows: qHTS assay to identify small molecule antagonists of the estrogen receptor alpha (ER-alpha) signaling pathway using the BG1 cell line in the presence of 0.1 nM 17-beta-estradiol (AID 1259244). Also: nearly all actives have a fitted effect of over 50% in size. Also: potency is read from the fitted curve at half-maximal effect. An outline of the steps:
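After 5 days in hormone-depleted medium (charcoal-stripped serum, no phenol red), VM7Luc4E2 cells were seeded, incubated 24 h, then co-treated with compound and 0.1 nM (final) estradiol for 22 h before luminescence detection.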

Experiment [12] can be described thus: qHTS assay to identify small molecule phospholipidosis (PLD) inducers (AID 1259344; active = well fitted curve in the direction sought with a large enough effect; an effect the other way counts as inactive or inconclusive). An outline of the steps: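 Quantitative HTS in HepG2: compound plus LipidTOX Red dye for 24 h, paraformaldehyde fixation with Hoechst 33342, widefield high-content imaging; amiodarone as positive and DMSO as negative control.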
A short description of experiment [13]: qHTS assay to identify small molecule HDAC inhibitors - cell viability counter screen (AID 1259365). In short, it runs like this: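 HCT-116 wild-type, overnight attachment; 2hr drug exposure, 37C; CellTiter-Glo luminescent ATP readout after 30min RT.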
Experiment [14] can be described thus: qHTS assay to identify small molecule agonists of the sonic hedgehog signaling (Shh) pathway - cell viability counter screen (AID 1259366). Also: nearly all actives have a fitted effect of over 50% in size. Also: potency is read from the fitted curve at half-maximal effect. In short, it runs like this:
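Compounds in DMSO were pin-transferred onto 3T3 Gli1-Luc cells that had settled 4hr; plates then stood 24hr at 37C and 5% CO2. One hour before the end, CellTiter-Fluor was added and fluorescence recorded.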

Experiment [15] in a line: qHTS assay to identify small molecule antagonists of the sonic hedgehog signaling (Shh) pathway - cell viability counter screen (AID 1259367). Also: nearly all actives have a fitted effect of over 55% in size. Also: potency is read from the fitted curve at half-maximal effect. An outline of the steps:
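Seed 3T3 Gli1-Luc cells at 2,000 per well; incubate 4 hr; add compound in DMSO, then conditioned medium; incubate at 37C with 5% CO2; add CellTiter-Fluor after 23 hr; read fluorescence 1 hr later.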

Experiment [16] can be described thus: qHTS assay to identify small molecule agonists of the sonic hedgehog signaling (Shh) pathway (AID 1259368; calls by dose curve;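 also: NIH/3T3-derived 3T3Gli1-Luc cells carrying a stable Gli1-driven firefly luciferase reporter; series mostly up to about 92 µM; nearly all actives have a fitted effect of over 15% in size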). An outline of the steps: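 Steps: seed 3T3 Gli1-Luc cells, incubate 4 hr at 37 C, pin-transfer compounds in DMSO alongside a positive control, incubate 24 hr, add luciferase detection reagent, wait 30 min at room temperature, read luminescence.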
Experiment [17] in a line: qHTS assay to identify small molecule antagonists of the sonic hedgehog signaling (Shh) pathway (AID 1259369; calls by dose curve; also: nearly all actives have a fitted effect of over 45% in size; also: potency is read from the fitted curve at half-maximal effect). In short, it runs like this:
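Inhibition of Shh signalling is measured as reduced Gli1-response-element firefly luciferase output in an NIH/3T3-derived stable reporter clone stimulated with conditioned medium for 24hr.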

A short description of experiment [18]: qHTS assay to identify small molecule HDAC inhibitors (AID 1259364). Also: nearly all actives have a fitted effect of over 45% in size. Also: potency is read from the fitted curve at half-maximal effect. In short, it runs like this:
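Homogeneous cell-based luminescent assay of endogenous class I/II HDAC activity; HCT-116 cells, 2 h compound exposure, 30 min HDAC-Glo development at RT.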

Experiment [19] concerns the target Androgen receptor (Homo sapiens) (UniProt P10275). The experiment is described as follows: qHTS assay to identify small molecule antagonists of the androgen receptor (AR) signaling pathway using the MDA cell line in the presence of 0.5 nM R1881 (AID 1259243). Also: nearly all actives have a fitted effect of over 50% in size. Also: potency is read from the fitted curve at half-maximal effect. In short, it runs like this: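 Steps: seed MDA-kb2 cells, incubate 5 hr at 37C; pin-transfer compounds in DMSO; add R1881 to 0.5 nM final; incubate 16 hr; add ONE-Glo, wait 30 min at room temperature; read luminescence.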

Experiment [20] is described as follows: A CellTox Green Cytotoxicity Assay to monitor cytotoxicity in HEK293 cells - 8 hour (AID 1224884). Also: nearly all actives have a fitted effect of over 35% in size. In short, it runs like this:
as §3

Estrogen receptor (Homo sapiens), sequence (P03372 whole entry, looked up): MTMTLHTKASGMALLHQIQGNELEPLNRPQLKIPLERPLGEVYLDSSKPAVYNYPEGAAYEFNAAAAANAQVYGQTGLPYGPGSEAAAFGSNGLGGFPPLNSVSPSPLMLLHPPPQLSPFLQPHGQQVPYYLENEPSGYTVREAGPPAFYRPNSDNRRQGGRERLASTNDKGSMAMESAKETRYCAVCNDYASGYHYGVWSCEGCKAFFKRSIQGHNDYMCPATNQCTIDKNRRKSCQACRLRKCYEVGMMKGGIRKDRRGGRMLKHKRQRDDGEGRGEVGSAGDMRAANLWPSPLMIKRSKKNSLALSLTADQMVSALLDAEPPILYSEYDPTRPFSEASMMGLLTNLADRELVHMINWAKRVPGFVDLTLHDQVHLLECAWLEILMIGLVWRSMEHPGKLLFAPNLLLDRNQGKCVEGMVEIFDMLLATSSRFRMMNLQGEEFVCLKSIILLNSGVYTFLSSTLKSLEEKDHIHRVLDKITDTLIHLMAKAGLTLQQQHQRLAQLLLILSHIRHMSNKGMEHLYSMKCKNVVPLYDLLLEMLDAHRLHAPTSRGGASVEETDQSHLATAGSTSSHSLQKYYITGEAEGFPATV
Androgen receptor (Homo sapiens), sequence (P10275 whole entry, looked up): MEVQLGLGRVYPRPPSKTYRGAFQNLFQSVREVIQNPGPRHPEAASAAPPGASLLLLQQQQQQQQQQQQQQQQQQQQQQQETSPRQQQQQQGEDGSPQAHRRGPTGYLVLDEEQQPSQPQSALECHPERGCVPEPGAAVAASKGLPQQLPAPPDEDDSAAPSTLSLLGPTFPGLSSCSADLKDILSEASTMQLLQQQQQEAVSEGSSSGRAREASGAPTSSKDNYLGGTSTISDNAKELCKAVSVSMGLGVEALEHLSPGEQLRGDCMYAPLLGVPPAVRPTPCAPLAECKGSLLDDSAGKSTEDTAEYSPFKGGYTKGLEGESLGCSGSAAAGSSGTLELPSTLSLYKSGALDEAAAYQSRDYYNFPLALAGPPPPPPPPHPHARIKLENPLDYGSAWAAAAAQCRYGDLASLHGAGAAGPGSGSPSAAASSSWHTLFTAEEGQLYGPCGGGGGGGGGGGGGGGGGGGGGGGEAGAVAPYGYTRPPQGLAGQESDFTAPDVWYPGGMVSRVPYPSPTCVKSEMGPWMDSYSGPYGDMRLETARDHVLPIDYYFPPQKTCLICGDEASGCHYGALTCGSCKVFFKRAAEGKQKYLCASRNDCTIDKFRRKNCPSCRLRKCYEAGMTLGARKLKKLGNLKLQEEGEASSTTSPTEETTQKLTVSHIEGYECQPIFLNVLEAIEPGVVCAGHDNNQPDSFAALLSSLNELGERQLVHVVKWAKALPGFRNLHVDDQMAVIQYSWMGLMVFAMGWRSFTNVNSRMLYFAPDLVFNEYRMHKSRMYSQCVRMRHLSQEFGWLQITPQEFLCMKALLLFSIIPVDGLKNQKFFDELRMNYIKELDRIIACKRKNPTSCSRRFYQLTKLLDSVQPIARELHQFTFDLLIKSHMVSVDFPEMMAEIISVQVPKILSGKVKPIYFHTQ

For the compound `Cc1cccc(C(=O)O)c1O`, the Potency entry in experiment [1], in experiment [2], in [3], in experiment [4], in experiment [5] and in [6] was “inactive” throughout. Moreover, the Potency result in [7], in experiment [8], in [9], in experiment [10], in experiment [11] and in experiment [12] was “inactive” in each case. Moreover, the Potency result in [13], in experiment [14], in experiment [15], in [16] and in [17] was “inactive” in each case.

For `O=C1C(c2[nH]c3ccc(S(=O)(=O)O)cc3c2O)=Nc2ccc(S(=O)(=O)O)cc21`, the Potency result in experiment [1], in experiment [2], in experiment [3], in [4], in experiment [5] and in [6] was “inactive” in each case. In addition, the Potency result in experiment [7], in experiment [8], in experiment [9], in [10], in [12] and in [14] was “inactive” throughout. Moreover, the Potency entry in experiment [16] and in [17] was “inactive” throughout. Also, the Potency in experiment [18] was 54.5 µM (active).

Turning to `CCCc1ccc(OCC(=O)N2CCN(C(=O)COc3ccc(CCC)cc3OC)CC2)c(OC)c1`, the Potency result in [1], in experiment [6], in experiment [7], in [8], in experiment [9] and in [10] was “inactive” in each case. For the same compound, the Potency result in [18], in experiment [13], in [14], in experiment [15] and in experiment [16] was “inactive” throughout. For the same compound, the Potency in experiment [2] was 23.9 µM (active); in experiment [4] it was 9.52 µM (active); in experiment [5], 9.52 µM (active); in [19] it was 26.6 µM (active); in experiment [11], 29.8 µM (active).

For the compound `O=c1[nH]c(=O)n([C@H]2C[C@H](O)[C@@H](CO)O2)cc1F`, the values for the Potency in experiment [1], in experiment [2] and in experiment [8] were 5.35 µM (active), 6.01 µM (active) and 6.01 µM (active), respectively. Also, the Potency result in experiment [20], in experiment [5], in experiment [6], in experiment [9], in [10] and in experiment [11] was “inactive” each time. For the same compound, the Potency result in experiment [12], in experiment [18], in experiment [13], in experiment [15], in experiment [16] and in experiment [17] was “inactive” throughout.

For the compound `Cc1ccc(C)cc1`, the Potency result in [1], in [2], in [3], in experiment [4], in experiment [5] and in experiment [6] was “inactive” in each case. Further, the Potency entry in experiment [7], in [8], in experiment [9], in experiment [10], in [19] and in [11] was “inactive” each time. For the same compound, the Potency entry in [18], in experiment [13], in experiment [14], in experiment [15], in experiment [16] and in experiment [17] was “inactive” throughout.

Consider `O=S(=O)(O)c1ccc(N=Nc2c(O)ccc3ccccc23)cc1`, for which the Potency result in experiment [1], in experiment [2], in [20], in [6], in [8] and in experiment [16] was “inactive” each time. Besides, the Potency in [9] was 54.5 µM (active); in [10], 30.6 µM (active); in [14] it was 27.3 µM (active); in experiment [15] it was 27.3 µM (active).

For the compound `Oc1ccccc1O`, the Potency entry in [1], in experiment [2], in [3], in experiment [5], in experiment [6] and in [7] was “inactive” each time. In addition, the Potency entry in experiment [8], in experiment [10], in [18], in [13] and in experiment [16] was “inactive” in each case. Besides, the Potency in experiment [4] was 49.6 µM (active) and 24.5 µM (active); in [15] it was 6.19 µM (active) and 15.4 µM (active); in experiment [17] it was 874 nM (active) and inactive.

Turning to `Cc1cc(C)c(/C=C2\C(=O)Nc3ccccc32)[nH]1`, the Potency is 10.7 µM (active) in experiment [1]; 19 µM (active) in experiment [2]; 10.7 µM (active) in experiment [6]; 19 µM (active) in experiment [8]; 13.3 µM (active) in [19]. For the same compound, the Potency entry in experiment [3], in experiment [4], in experiment [5], in experiment [7], in [10] and in experiment [11] was “inactive” in each case. Moreover, the Potency result in experiment [12], in experiment [13], in [14], in [15] and in experiment [16] was “inactive” in each case.

The values are drawn from PubChem BioAssay (Tox21).
